The text below walks through data of PubChem BioAssay.

Assay [1] relates to Human papillomavirus type 1a protein E7 (residues 44-93). Briefly: HPV1a E7 fragment binders on microarrays, primary screen, biochemical, small-molecule microarray, residues 44-93, 635 nm fluorescence (AID 1108).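 Further: E7 fragment applied at 1 µg/mL in TBST for 1 h at 4 C; score combines spot fluorescence with its signal to noise ratio.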 The note with it: small-molecule microarray binding, fluorescence 635 nm; higher = more signal.
Assay [2] can be described thus: modulators of HCV replicon luciferase signal, primary screen, HCV replication inhibitor project, Huh7 cells, luciferase reporter (AID 1109).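 Further: huh7 hepatoma cells harbouring a luciferase neomycin HCV replicon reporter; luciferase luminescence as measure of HCV replicon replication; test concentration not given here.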 The settings on record: 48 h, higher = more signal. Background: Replicon systems follow genome replication, usually without infectious particles.
In assay [3] the target is Left-right determination factor 2 (Homo sapiens) (UniProt O00292). The assay is described as follows: LEFTY2 binders on small-molecule microarrays, primary screen, biochemical, small-molecule microarray, 635 nm fluorescence scan (AID 1110). The note with it: LEFTY2 binding, higher = more signal.
Chain of Left-right determination factor 2 (Homo sapiens) (O00292 whole entry, looked up): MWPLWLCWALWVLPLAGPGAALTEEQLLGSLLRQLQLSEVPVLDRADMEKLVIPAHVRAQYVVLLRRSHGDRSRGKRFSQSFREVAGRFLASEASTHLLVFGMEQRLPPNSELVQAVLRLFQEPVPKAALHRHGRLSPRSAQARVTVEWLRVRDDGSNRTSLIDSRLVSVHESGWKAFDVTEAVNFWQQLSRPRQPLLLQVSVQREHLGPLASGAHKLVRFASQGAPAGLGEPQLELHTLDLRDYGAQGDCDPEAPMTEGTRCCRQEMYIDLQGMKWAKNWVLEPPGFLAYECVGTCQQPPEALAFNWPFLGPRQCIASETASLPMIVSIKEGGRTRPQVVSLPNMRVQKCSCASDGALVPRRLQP
The target of assay [4] is Calmodulin-1 (Homo sapiens) (UniProt P0DP23). Briefly: CALM1 binders on microarrays, EGTA buffer, profiling panel, biochemical, small-molecule microarray, Cy5-labelled CALM1 (AID 1111).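 Further: labelled calmodulin applied in Tris saline Tween buffer holding calcium plus EGTA and DTT.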 The settings on record: Cy5-CALM1 binding fluorescence, higher = more signal.
Assay [5] shares this target. The assay is described as follows: calcium-bound CALM1 binders on microarrays, profiling panel, artefact control for SMM control-protein annotation, biochemical, small-molecule microarray, Cy5-labelled CALM1, plus calcium (AID 1112).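 Further: score merges spot fluorescence with signal to noise from triplicate slides.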 The note with it: Cy5-CALM1 binding fluorescence, higher = more signal.
A short description of assay [6]: small-molecule microarray binders of probe aWnt5a, primary screen, biochemical, biotinylated probe, 635/667 nm fluorescence (AID 1113).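 Further: score merges 667 nm fluorescence intensity with signal-to-noise per printed feature.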 The settings on record: higher = more signal.
The nature of assay [7]: small-molecule microarray binders of probe aShh, primary screen, biochemical, biotinylated probe, 635/667 nm fluorescence (AID 1114).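 Further: probe is biotin-labelled aShh protein from a stem cell growth factor screen; measures binding of labelled protein to compounds printed on the slide; score merges feature fluorescence at 667 nm with signal-to-noise.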 The note with it: higher = more signal.
A short description of assay [8]: small-molecule microarray binders of probe aNog, primary screen, biochemical, biotinylated probe, 635/667 nm fluorescence (AID 1115).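 Further: probe is biotinylated aNog protein used at 0.15 µg/mL for 1 h at 4 C; z-score combines 667 nm fluorescence of each spot with its signal to noise.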 The settings on record: higher = more signal.
Assay [9] deals with Torsin-1A-interacting protein 1 (Homo sapiens) (UniProt Q5JTV8). The assay is described as follows: LAP1 binders from COS7 cell lysate, primary screen, small-molecule microarray, 635/667 nm fluorescence (AID 1116). The settings on record: COS7-hLAP1 lysate binding, 635 nm fluorescence, higher = more signal.
Chain of Torsin-1A-interacting protein 1 (Homo sapiens) (Q5JTV8 whole entry, looked up): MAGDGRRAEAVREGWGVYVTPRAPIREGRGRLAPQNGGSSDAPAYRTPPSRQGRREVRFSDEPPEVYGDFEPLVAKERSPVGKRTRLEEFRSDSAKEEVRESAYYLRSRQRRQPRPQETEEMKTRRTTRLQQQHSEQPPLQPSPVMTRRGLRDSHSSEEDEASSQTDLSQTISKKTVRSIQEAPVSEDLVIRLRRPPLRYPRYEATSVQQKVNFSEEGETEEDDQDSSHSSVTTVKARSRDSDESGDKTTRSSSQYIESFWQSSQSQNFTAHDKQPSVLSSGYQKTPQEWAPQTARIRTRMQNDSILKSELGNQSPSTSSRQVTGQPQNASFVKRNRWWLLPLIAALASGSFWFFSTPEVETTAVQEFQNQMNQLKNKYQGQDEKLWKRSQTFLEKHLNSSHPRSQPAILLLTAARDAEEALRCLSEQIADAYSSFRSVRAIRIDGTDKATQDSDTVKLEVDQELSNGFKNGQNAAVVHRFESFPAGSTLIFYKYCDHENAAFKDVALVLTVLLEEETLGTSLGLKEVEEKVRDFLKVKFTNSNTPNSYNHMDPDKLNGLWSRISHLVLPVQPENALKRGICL
Assay [10] has as its target Alpha-bungarotoxin (Bungarus multicinctus) (UniProt P60615). The assay is described as follows: alpha-bungarotoxin binders on microarray, profiling panel, artefact control for SMM control protein annotation, biochemical, small-molecule microarray, Alexa647 label, 635/667 nm fluorescence (AID 1117). The settings on record: alpha-BTX-A647 binding fluorescence, higher = more signal.

Chain of Alpha-bungarotoxin (Bungarus multicinctus) (P60615 whole entry, looked up): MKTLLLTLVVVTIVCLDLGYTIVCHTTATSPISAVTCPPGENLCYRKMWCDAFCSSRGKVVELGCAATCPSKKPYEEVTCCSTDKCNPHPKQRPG

For `O=C1N[C@@H](Cc2ccccc2)C(=O)N2[C@@H]1C[C@@H](C(=O)O)[C@H]2c1cccc(OCCO)c1`, the composite z-score in assay [1] is 1.3; in assay [3], 0.941; in assay [4], -0.657; in assay [5], 0.465; in [6] it was -0.176; in assay [7], -0.243. Moreover, the composite z-score is -0.199 in assay [8], 0.49 in [9] and 1.14 in [10]. The z-score in [2] amounted to 2.89.

On to `CC1(C)[C@@H]2CC(C(O)C3C=CC4C(=O)N(c5ccccc5)C(=O)C4N3Nc3ccc([N+](=O)[O-])cc3)=C[C@H]1C2` (stereo not given in full), for which the composite z-score turned out to be 1.4 in [1]; 0.492 in assay [3]; 1.69 in assay [4]; 0.691 in assay [5]; 0.0718 in assay [6]; 0.0326 in assay [7]. Also, the composite z-score in assay [8] was found to be 0.902; in assay [9], 0.561; in assay [10] it was 1.67. Also, the z-score in assay [2] is -1.56.

Consider `NC(=O)NCC#Cc1ccc2c(c1)[C@]1(C(=O)N2)[C@H](C(=O)Nc2nc3ccccc3s2)[C@H]2C(=O)O[C@H](c3ccccc3)[C@H](c3ccccc3)N2[C@@H]1c1ccccc1OCCO`, for which the composite z-score in assay [1] is 1.4; in assay [3], 0.235; in assay [4] it was 1.23; in assay [5], 0.579; in assay [6], 0.312; in assay [7] it was -0.0773. Moreover, the composite z-score is 2.12 in assay [8], -0.638 in assay [9] and 2.74 in [10]. In addition, the z-score in assay [2] was -1.33.

On to `COc1ccc([Si](C)(C)[C@H]2[C@H](CC(=O)N3Cc4ccccc4C[C@H]3CO)O[C@@]3(C(=O)N(Cc4cccc(N5CCC5=O)c4)c4ccccc43)[C@@H]2C)cc1`, for which the composite z-score in assay [1] is 1.37; in assay [3] it was 0.903; in assay [4] it was -0.293; in assay [5], -1.02; in assay [6], -0.0425; in [7] it was 0.2. Further, the composite z-score in assay [8] is 0.0308; in assay [9], 0.626; in [10], -0.0509. Moreover, in [2], the z-score was -3.58.

Take `COCCOC(=O)N1C(=O)[C@@]2(c3cc(C#CC4(O)CCCCCC4)ccc31)[C@H](c1ccc(OCCO)cc1)N1[C@H](c3ccccc3)[C@H](c3ccccc3)OC(=O)[C@H]1[C@@H]2C(=O)N1CCN(c2ncccn2)CC1`: the composite z-score was 1.43 in [1]; 0.419 in assay [3]; 0.795 in [4]; 0.124 in assay [5]; 0.0044 in assay [6]; -0.147 in assay [7]. In addition, the composite z-score in [8] stood at 0.106; in [9], 0.667; in [10], 1.19. In assay [2], the z-score was -1.77.

As to `C=CC[C@]1(C(=O)NCc2ccccc2)N=C(c2ccc(OCCCO)cc2)O[C@H]1c1ccccc1N=[N+]=[N-]`, the composite z-score worked out at 1.44 in assay [1]; 0.201 in assay [3]; 1.96 in assay [4]; 0.901 in assay [5]; 0.0108 in assay [6]; 0.0875 in assay [7]. The composite z-score was -0.572 in [8], 1.44 in assay [9] and 1.65 in assay [10]. Further, the z-score in assay [2] was -0.368.

Take `C=CCNC(=O)[C@H]1[C@@H]2C(=O)O[C@@H](c3ccccc3)[C@@H](c3ccccc3)N2[C@@H](c2ccccc2OCCO)[C@]12C(=O)Nc1ccc(C#CCCO)cc12`: the composite z-score in [1] was 1.39; in [3] it was 0.607; in [4] it was -0.231; in assay [5], -0.09; in [6], 0.0357; in [7] it was -0.206. Moreover, the composite z-score stood at 0.0703 in assay [8], 0.567 in assay [9] and 0.365 in [10]. Also, the z-score in [2] is -2.26.

For `CC1CC/C=C\[C@H]2OC34C=CCN(C(C)(C)C)C(=O)[C@H]3N(C(C)CO)C(=O)[C@@H]4C2C(=O)O1` (stereo not given in full), the composite z-score in assay [1] is -0.864; in [3] it was -0.442; in assay [4], -1.19; in assay [5], -1.23; in [6] it was -0.124; in [7] it was -0.0011. The composite z-score in assay [8] is -0.219; in assay [9], -0.23; in assay [10] it was -0.942. The z-score in assay [2] is -1.4.

Turning to `O[C@@H](Cc1ccccc1)[C@H]1C2C=CCCC=C2CN1Cc1cccc(Cl)c1` (stereo not given in full), the composite z-score in assay [1] is 1.1; in assay [3], 0.702; in [4], 0.0101; in assay [5] it was -0.2; in assay [6] it was -0.0721; in assay [7], -0.138. Also, the composite z-score in [8] was 0.277; in [9], 0.761; in assay [10], 1.36. For the same compound, the z-score in assay [2] is -1.42.

`O=C1O[C@H](c2ccccc2)[C@H](c2ccccc2)N2[C@H]1[C@@H](C(=O)N1CCCCCCC1)[C@]1(C(=O)Nc3ccc(C#CCCO)cc31)[C@H]2c1ccccc1OCCO`: the composite z-score in assay [1] was determined as 1.62; in assay [3], 1.91; in assay [4], 3.03; in assay [5] it was 1.73; in [6], 1.69; in assay [7] it was 3.01. Besides, the composite z-score in [8] came to 2.38; in assay [9], 5.84; in assay [10], 4.84. Also, the z-score in assay [2] was -1.53.

Take `COCCOC(=O)N1C(=O)[C@@]2(c3cc(C#CCNC(N)=O)ccc31)[C@H](C(=O)N1CCN(c3ncccn3)CC1)[C@H]1C(=O)O[C@H](c3ccccc3)[C@H](c3ccccc3)N1[C@@H]2c1ccc(OCCO)cc1`: the composite z-score in assay [1] was 1.01; in assay [3] it was 0.188; in assay [4], 0.392; in assay [5], 0.0615; in assay [6], 0.0031; in [7], -0.315. Besides, the composite z-score in assay [8] came to 0.196; in [9], 0.0481; in [10], 1.82. Also, the z-score in assay [2] was -0.801.

On to `C=C[C@H](C)[C@@H](OC(=O)Nc1ccc(OC)cc1)c1ccc(O)c2ccccc12`, for which the composite z-score in [1] was -0.626; in assay [3] it was -0.239; in assay [4], -0.582; in assay [5], -0.461; in assay [6] it was -0.178; in assay [7], 0.318. In addition, the composite z-score in [8] is 0.152; in [9], 0.534; in assay [10], -0.177. Moreover, in assay [2], the z-score was -3.43.

As to `C=CC(=C)[C@H]1Oc2ccccc2S(=O)(=O)N2CCC[C@@H]12`, the composite z-score in assay [1] is -1.24; in assay [3], 0.0569; in [4], -0.523; in [5], -0.536; in [6], -0.138; in [7] it was -0.0211. Moreover, the composite z-score in [8] is -0.353; in [9] it was -0.448; in assay [10], 0.279. In addition, the z-score in assay [2] was -3.25.

On to `CCN(CC)c1ccc(N2CC=CC34O[C@@H]5C=CCCOC(=O)C5[C@H]3C(=O)N(CCCCCCO)[C@@H]4C2=O)cc1` (stereo not given in full), for which the composite z-score in assay [1] was -0.873; in assay [3], -0.395; in [4] it was -0.235; in assay [5] it was 0.307; in [6] it was -0.096; in assay [7] it was -0.26. Also, the composite z-score in assay [8] was -0.229; in [9], 1.33; in assay [10], -0.419. For the same compound, the z-score in assay [2] came to 0.234.

In the case of `C=CCOC(=O)[C@@H]1[C@H]2C(=O)O[C@H](c3ccccc3)[C@H](c3ccccc3)N2[C@H](c2ccc(OCCOC(=O)[C@H]3C[C@H]4C(=O)N5CCC[C@H]5C(=O)N4[C@H]3c3ccc(O)cc3)cc2)[C@@]12C(=O)Nc1ccc(I)cc12`, the composite z-score in [1] is 0.453; in [3], 0.928; in [4], 1.02; in assay [5] it was -0.181; in [6], -0.203; in [7], 0.285. In addition, the composite z-score was -0.326 in [8], 0.65 in assay [9] and 1.61 in assay [10]. Further, the z-score in assay [2] was -1.5.
